# Results taken from PubChem BioAssay (NCI).
# Compounds without any hit were thinned out: in the full panel of roughly 83,000, 20% have a hit.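 Values shown are percent growth following 48 h exposure of cells in 96-well plates to a single concentration of compound; below 10 was considered active.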 Unmarked numbers belong to inactive results. Active and inactive are the calls of the source.
# Tests used:
# Assay in all cases: NCI-60 one-dose screen, 48 h (100 = growth as untreated, 0 = no growth, -100 = all killed)
# Details in all cases: 10 µM
# [1] = tested on: SR leukemia
# [2] = tested on: RPMI-8226 leukemia
# [3] = tested on: OVCAR-8 ovarian
# [4] = tested on: OVCAR-5 ovarian
# [5] = tested on: SK-OV-3 ovarian
# [6] = tested on: IGROV1 ovarian
# [7] = tested on: OVCAR-3 ovarian
# [8] = tested on: HS 578T breast
# [9] = tested on: NCI/ADR-RES ovarian
# [10] = tested on: T-47D breast
# [11] = tested on: BT-549 breast
# [12] = tested on: MDA-MB-435 melanoma
# [13] = tested on: SW-620 colon
# [14] = tested on: MCF7 breast
# [15] = tested on: HCT-116 colon
# [16] = tested on: HCC-2998 colon
# [17] = tested on: KM12 colon
# [18] = tested on: OVCAR-4 ovarian
Compound,growth [1],growth [2],growth [3],growth [4],growth [5],growth [6] [%],growth [7],growth [8],growth [9],growth [10],growth [11] [%],growth [12],growth [13],growth [14],growth [15],growth [16],growth [17],growth [18]
COc1cc(C)ccc1Oc1nc(Nc2ccc(N3CCOCC3)cc2)ncc1NC(=O)Nc1cc(C(F)(F)F)cc(C(F)(F)F)c1,28.3%,61.9%,44.3%,106%,101%,64,51.9%,43.6%,46.6%,81.9%,78.3,81.5%,82.6%,69.3%,22.6%,101%,63.5%,
CCN(CC)CCCC(C)N=C(C1=C(C(=NC(C)CCCN(CC)CC)c2cccc(OC)c2)C(=O)NC1=O)c1cccc(OC)c1 (stereo not drawn),2.6% (active),-30.6% (active),-11.3% (active),-3.07% (active),9.81% (active),,-17.7% (active),16.4%,4.23% (active),-37.3% (active),,-91.1% (active),-9.07% (active),-29.8% (active),-19% (active),-69.9% (active),2.43% (active),-23.5% (active)
COc1ccc(Cl)cc1Nc1nc(C(F)(F)F)ccc1C(=O)N/N=C/c1cc(OC)c(OC)c(OC)c1,14.1%,23%,53.2%,62.4%,34.9%,,10.2%,-11.3% (active),0.977% (active),29.7%,15.9,37.1%,16.7%,17.8%,,8.93% (active),30.6%,23.7%
Oc1ccc(-c2[nH]c3ccccc3c2-c2nc3ccccc3o2)cc1,14.8%,86.6%,91.9%,80.6%,72.9%,52.6,74.1%,81.4%,32.5%,40%,64.7,0.478% (active),40.9%,24.1%,23.7%,58.5%,21%,
CCOC(=O)CN(c1sc(C)c(C)c1C(=O)OCC)S(=O)(=O)c1ccc(C)cc1,96.9%,98.2%,105%,107%,87.1%,111,109%,95.9%,88%,88.5%,102,102%,100%,100%,95.5%,100%,96%,
O=c1oc2c(cc1-c1ccc(F)cc1)C(O)Oc1ccccc1-2 (stereo not drawn),58.1%,90.8%,100%,96.2%,105%,,80.4%,16.6%,54.5%,87.4%,87.6,3.53% (active),45.4%,55.2%,,48.6%,45.3%,90.6%
O=C1c2c(c(=O)[nH]c3ccccc23)CCN1Cc1ccccc1,115%,91.9%,96.4%,92.9%,98.1%,,121%,119%,98.6%,86.1%,87.1,110%,105%,97.5%,,111%,114%,155%
Cc1ccc(S(=O)(=O)N(C)CCCCCC(=O)O)cc1,101%,113%,103%,101%,112%,,106%,108%,98.6%,95.7%,,105%,109%,89.5%,100%,105%,95.3%,106%
COc1ccc(C2=Cn3c(CCC(=O)c4nc5ccccc5[nH]4)nnc3SC2)cc1,18.9%,61.7%,120%,116%,120%,91.6,113%,92.8%,105%,81%,104,90.3%,129%,84.6%,71.4%,127%,98.6%,
